ClpP mod = qHTS Assay for Activators of ClpP. ATP-dependent Clp protease proteolytic subunit (Bacillus subtilis (strain 168)), P80244. purified B. subtilis ClpP, FRET peptide cleavage, 20 min. Potency, µM (series often up to 57.5 µM). 1.9% of 340,000 active; active = well fitted falling curve with a large enough effect; inconclusive = small, poorly fitted or top-dose-only effect; inactive = no such curve, though single readings can be large or run the other way; note: the source files actives as falling curves though it sought activators and does not explain the sign; nearly all actives have a fitted effect of over 65% in size
Target sequence (P80244 whole entry, looked up): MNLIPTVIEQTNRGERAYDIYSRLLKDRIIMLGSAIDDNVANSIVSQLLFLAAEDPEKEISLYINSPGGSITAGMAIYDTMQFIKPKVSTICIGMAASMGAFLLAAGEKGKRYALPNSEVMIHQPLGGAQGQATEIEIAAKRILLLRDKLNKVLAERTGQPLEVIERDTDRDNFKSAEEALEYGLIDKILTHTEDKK
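FRET quenching reversal measured ClpP activation: 10 microg/mL B. subtilis ClpP at pH 8 with the FRET-FV decapeptide, read at 430 nm after 320 nm excitation. The 20-min minus 0-min signal was scaled between DMSO/no-enzyme wells and ADEP (5.8 microM final).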
GLP-1R agonist = qHTS of GLP-1 Receptor Agonists | 0.007% of 380,000 active | HEK293 GLP-1R CRE-luciferase, luminescence, 4-6 h; cells express a hypersensitive GLP-1R form | Potency, µM (titrated, usually from 45.6 µM), usual class: activators | AID 624172, 2012 | Glucagon-like peptide 1 receptor (Homo sapiens), P43220
HEK293 tox = qHTS of GLP-1 Receptor Inverse Agonists: Cytotox Screen | HEK293 cAMP-luciferase reporter cells, luminescence, 24 h | Potency, µM (series often up to 38.3 µM), most hits filed as inhibitors | 0.13% of 410,000 active | AID 624418, 2012;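 note: loss of luciferase light is scored as toxicity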
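Step one: seed cells (200 cells/uL, DMEM with 10% Nu serum, 1% pen-strep). Step two: 12-hour incubation at 37 deg C. Step three: pin 23 nL compound, incubate 24 hr. Step four: add luciferase reagent, read luminescence 12 min later.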
D3 ag = qHTS of D3 Dopamine Receptor Agonist: qHTS; D3R DiscoveRx beta-arrestin cells, luminescence, 90 min; max activation, %; 0.58% of 410,000 active; AID 652048, 2013; in the data active = max activation above about 30%
Target sequence (P35462 whole entry, looked up): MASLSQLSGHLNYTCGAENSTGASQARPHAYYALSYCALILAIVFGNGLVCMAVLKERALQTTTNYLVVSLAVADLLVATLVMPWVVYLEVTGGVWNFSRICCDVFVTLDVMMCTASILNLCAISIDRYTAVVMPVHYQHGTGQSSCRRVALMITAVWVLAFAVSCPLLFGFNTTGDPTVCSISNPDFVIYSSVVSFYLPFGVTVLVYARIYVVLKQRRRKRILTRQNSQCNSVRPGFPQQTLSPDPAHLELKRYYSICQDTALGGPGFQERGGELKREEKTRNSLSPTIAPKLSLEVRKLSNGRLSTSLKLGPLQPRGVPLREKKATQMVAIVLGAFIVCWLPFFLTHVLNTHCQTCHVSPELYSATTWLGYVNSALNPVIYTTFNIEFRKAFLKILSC
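Cells at 1500/well, incubated overnight, then treated with pinned compounds (dopamine as control) for 90 min at 37 degrees C. DiscoveRx reagent added for 30 - 60 minutes at room temperature; luminescence read.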
GLP1R inv ag = qHTS of GLP-1 Receptor Inverse Agonists (Inhibition Mode); Glucagon-like peptide 1 receptor (Homo sapiens), P43220; HEK293 GLP-1R CRE-luciferase, luminescence, 24 h; GLP-1R form is constitutively active; Potency, µM (series often up to 38.3 µM), usual class: inhibitors; 1.6% of 410,000 active; AID 624417, 2012; note: nearly all actives have a fitted effect of over 55% in size
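Inverse agonists were sought by their lowering of basal cAMP reporter luciferase output in HEK293 cells stably carrying constitutively active human GLP-1R, after 24 h compound treatment.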
DRD3 antagonist = qHTS of D3 Dopamine Receptor Antagonist: qHTS; D(3) dopamine receptor (Homo sapiens), P35462; D3R cells, DiscoveRx beta-arrestin luminescence, antagonist mode; stronger effect = lower value; max response, negative = inhibition, %; 2.5% of 360,000 active; AID 652054, 2013; in the data active = max response below about -50%; inconclusive = no clear call, values can overlap the other calls
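Cells expressing the human receptor were seeded at 1500 cells/well, incubated overnight at 37 degrees C in 5% CO2, then exposed to library compounds with dopamine controls for 90 minutes at 37 degrees C before luminescent detection.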
A number is an active result; n = inactive; u = inconclusive; x = no result given; ! = not confirmed by another sample. Hits are enriched below; roughly 5.7% of the tested compounds scored in any of these assays. Unless noted, calls come from the whole dose curve; as a rule, active = well fitted curve in the direction sought with a large enough effect; inconclusive = small, poorly fitted or top-dose-only effect, or another doubt; inactive = no such curve, though single readings can be large; an effect the other way counts as inactive or inconclusive.

SMILES	ClpP mod	GLP-1R agonist	HEK293 tox	D3 ag	GLP1R inv ag	DRD3 antagonist
Cc1ccccc1-c1cc(C(=O)NCc2ccc(OC(F)(F)F)cc2)n(CC2CC(c3cccnc3)=NO2)n1 (stereo unspecified)	n	n	n	n	22.4µM	n
COc1ccc(Nc2ncc(C(=O)Nc3ccc(F)cc3F)c3ccccc23)cc1	n	n	n	n	u	x
COc1ccc(CN([C@H](C)CO)S(=O)(=O)N(Cc2ccccc2)[C@H](CO)C(C)C)cc1	n	n	n	n	u	n
Nc1ccc(C#Cc2ccc3sc4ccccc4c(=O)c3c2)cc1	n	n	n	43.6	n	n
Cc1noc(-c2ccc(N3CCCCC3)c([N+](=O)[O-])c2)n1	n	x	n	n	n	x
CCN(CC)Cc1c(C(=O)N/N=C/c2c(Cl)cccc2Cl)nnn1-c1nonc1N	x	n	n	30	n	n
CC(NS(=O)(=O)c1ccc(Br)cc1)C(c1cccs1)N1CCN(C)CC1 (stereo unspecified)	n	n	n	n	u	-52
COc1ccccc1/C=C/C(=O)NCC(=O)N/N=C/c1cc(Br)ccc1OC	u	n	n	n	u	-71
CCOc1ccc2nc(NC3=NC(c4ccc(OC)cc4)CC(=O)N3)nc(C)c2c1 (stereo unspecified)	32µM	n	u	n	n	n
N/C(=N\S(=O)(=O)c1cc(C(F)(F)F)cc(C(F)(F)F)c1)c1ccc(Cl)cc1	n	n	u	n	2.51µM	n
OC(COc1ccc(Cl)cc1)CN1CCCCC1 (stereo unspecified)	n	n	n	n	n	-55
C/C(=N\NC(=S)NC1CCCCC1)c1c(F)cccc1F	x	n	u	n	3.98µM	n
Cc1cc(C)c2cc(C(=O)N3CCc4ccccc4C3)[nH]c2c1	n	n	n	n	u	n
O=C1c2ccsc2SCCN1Cc1cccc(Cl)c1	n	n	n	n	12.6µM	n
CNC(=S)N(CCc1ccccc1)Cc1cc2cc(OC)c(OC)cc2[nH]c1=O	35µM	n	n	n	n	n
O=C1OCC(c2ccccc2)=C1c1ccccc1	35µM	n	n	n	n	n
O=C(NCCc1csc(-c2ccc(F)cc2)n1)C(=O)Nc1ccc(Cl)cc1	n	x	n	n	n	x
CCN1CCN(C(=O)c2ccc3c(c2)N(Cc2ccccc2F)C(=O)c2ccccc2S3(=O)=O)CC1	n	n	n	n	n	-61.0
CCC(=O)Oc1ccc2c(c1)CC[C@@H]1[C@@H]2CC[C@]2(C)[C@@H](OC(=O)CC)CC[C@@H]12	x	x	x	n	x	x
COc1ccc(OCc2nnc(SCC(=O)NNC(=O)c3ccc(C)cc3)n2C)cc1	n	n	n	n	n	-118
Cc1ccc(C(=O)/C=C/c2cn(CC(O)CN3CCc4ccccc43)c3ccccc23)cc1 (stereo unspecified)	n	x	n	n	u	x
Cc1ccc(NC(=O)C2CCN(c3cc(C)nc4c(-c5ccc(Cl)cc5)c(C)nn34)CC2)c(C)c1	n	n	n	n	n	x
CN(C)S(=O)(=O)c1ccc(C(=O)N2CCOCC2)cc1	n	n	n	n	n	n
CCCCn1nnnc1C(c1cc2ccccc2o1)N(CCC#N)Cc1ccccc1 (stereo unspecified)	n	n	n	n	u	-52.7
O=C(NCCN1CCc2ccccc2C1)C1CCN(S(=O)(=O)N2CCC3(CC2)OCCO3)CC1	n	n	n	n	n	-60
SMILES	ClpP mod	GLP-1R agonist	HEK293 tox	D3 ag	GLP1R inv ag	DRD3 antagonist
Cn1c(CN2CCCCC2)nc2cc(NC(=O)c3ccccc3)ccc21	n	n	n	n	n	n
OC(CNC1CCCCCC1)COc1cccc2ccccc12 (stereo unspecified)	n	n	u	n	11µM	-75
CN(C)CCNC(=O)C12CC3(C)CC(C)(CC(C)(C3)C1)C2	n	n	n	n	8.9µM	-52
CCN(C(=O)Cn1nc(Cc2ccncc2)c2ccccc2c1=O)c1cccc(C(F)(F)F)c1	n	x	n	n	n	x
NC(=O)[C@H]1CC2(CC(c3cccc(NC(=O)COc4ccc(Cl)cc4)c3)=NO2)CN1C(=O)C(c1ccccc1)c1ccccc1 (stereo partly specified)	n	n	u	n	5.6µM	n
COc1cccc2c1cc1c(=O)n(CC(=O)NC3CC3)nc(C)n12	u	x	n	n	n	x
O=C(Cn1cnc2c(oc3ccccc32)c1=O)Nc1ccccc1C(F)(F)F	n	x	n	n	n	x
COc1ccc(OC)c(NC(=O)c2ccc(-c3nc(CSc4ccccc4)c(C)o3)cc2)c1	n	x	n	n	n	x
CCOC(=O)[C@]12CCCC=C1N(Cc1ccc(Cl)cc1Cl)C(=O)[C@H](CC(=O)N1CCOCC1)C2	n	n	n	n	n	n
CC(C)CN1CCN(Cc2ccc(Oc3ncccn3)cc2)CC1CCO (stereo unspecified)	n	n	n	n	n	n
Cc1c(C(=O)Nc2ccc(F)cc2)oc2ccc(S(=O)(=O)N3CC(C)CC(C)C3)cc12 (stereo unspecified)	n	n	n	n	n	-62
Cn1c(=O)[nH]c(=O)c2c1nc1n(CCO)c(-c3ccccc3)cn21	n	x	n	n	n	x
COc1ccc(-c2[nH]c(-c3ccccc3)nc2SCC(=O)NC2CCCC2)cc1	22µM!	n	n	n	10µM!	n
COC(=O)c1cccc(NS(=O)(=O)c2cccs2)c1C	n	n	n	n	n	n
CCCCNc1sc(S(=O)(=O)CC)nc1S(=O)(=O)c1ccc(C)cc1	n	x	n	n	n	x
Nc1ncnc2c1ncn2[C@@H]1O[C@H](C(=O)N2CCN(Cc3ccccn3)CC2)[C@@H](O)[C@H]1O	n	n	n	n	n	n
Cc1ccc(N2CCN(S(=O)(=O)c3ccc(F)c(C)c3)CC2)c(C)c1	n	n	n	n	u	-51
CCCC(C)NC(=O)c1nc(-c2ccccc2)n(-c2ccccc2)n1 (stereo unspecified)	n	n	n	n	8.9µM	n
CCOC(=O)C1(Cc2cccc(OC)c2)CCN(Cc2ccc(C)s2)CC1	x	n	u	n	10µM	n
Cc1ccccc1C(=O)Nc1cccc(NC(=O)c2ccc(C(C)(C)C)cc2)c1	n	x	n	n	7.94µM	x
O=C1CCN1C1(C(=O)NC2CCCCC2)CCCC1	n	n	n	n	n	n
O=C(Cn1c(-c2cccs2)cc2ccccc21)NCc1ccccc1Br	31.6µM	x	n	n	u	x
COc1cc2c(cc1NC(=O)C(C)NCc1ccccc1)oc1ccccc12 (stereo unspecified)	n	n	n	n	11µM	n
COc1ccc(/C=C/C(=O)NCC(=O)N/N=C/c2cc(Br)ccc2OC)cc1	n	n	n	n	n	-58
CCNC(=O)C1(C)CCCN(C(=O)c2cc(-c3ccccc3)cs2)C1 (stereo unspecified)	n	n	n	n	n	n

Source: PubChem (National Center for Advancing Translational Sciences (NCATS))
